# Rows were chosen to be rich in hits. Some 11% of all compounds tested hit in one or more screens of this group.
# HPGD inh: blocks human HPGD enzyme activity; P15428; purified HPGD, NADH fluorescence kinetic, PGE2 substrate; Potency, µM, without a hit: top-dose activity change, negative = inhibition, hits mostly inhibitors; 150,000 tested, 4.3% active; AID 894; active = well fitted inhibition curve with a large enough effect, not every such curve was filed as active; inconclusive = small, poorly fitted or top-dose-only effect, or another doubt; inactive = no such curve, though single readings can be large or run the other way; note: potency is the fitted concentration of half-maximal effect
# Target sequence (P15428 whole entry, looked up): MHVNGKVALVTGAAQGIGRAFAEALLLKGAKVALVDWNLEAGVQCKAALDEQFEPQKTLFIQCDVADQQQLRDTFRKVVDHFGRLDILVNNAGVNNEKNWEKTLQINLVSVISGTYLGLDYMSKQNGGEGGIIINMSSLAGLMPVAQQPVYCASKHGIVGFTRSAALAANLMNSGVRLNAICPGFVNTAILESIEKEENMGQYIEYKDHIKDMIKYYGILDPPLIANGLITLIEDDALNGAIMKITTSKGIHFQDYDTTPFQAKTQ
#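 NADH formation kinetics: reaction with 30 uM PGE2 and 1 mM NAD+ (final), 20 nM enzyme, Tris-HCl pH 8 with Tween 20, after 15 min compound preincubation at room temperature. Fluorescence change, last versus first of five reads.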
# IMPase inh: membrane-permeable compound that blocks inositol monophosphatase; inhibition (IP1 accumulation), % at 46.1 µM; 120,000 tested, under 10 active; P97697; CHO-M1 cells, IP1 accumulation, HTRF TR-FRET ratio; active = well fitted curve in the direction sought with a large enough effect in the signal ratio, not every such curve was filed as active; inconclusive = small, poorly fitted or top-dose-only effect, or a change in a side signal; inactive = no such curve, though single readings can be large or run the other way; the % refers to the signal ratio;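 note: cells stimulated with carbachol in lithium chloride buffer; plate controls were DMSO basal wells for no effect and reference inhibitor wells for full effect; higher means more IMPase inhibition seen as more IP1 and lower FRET ratio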
# Target sequence (P97697 whole entry, looked up): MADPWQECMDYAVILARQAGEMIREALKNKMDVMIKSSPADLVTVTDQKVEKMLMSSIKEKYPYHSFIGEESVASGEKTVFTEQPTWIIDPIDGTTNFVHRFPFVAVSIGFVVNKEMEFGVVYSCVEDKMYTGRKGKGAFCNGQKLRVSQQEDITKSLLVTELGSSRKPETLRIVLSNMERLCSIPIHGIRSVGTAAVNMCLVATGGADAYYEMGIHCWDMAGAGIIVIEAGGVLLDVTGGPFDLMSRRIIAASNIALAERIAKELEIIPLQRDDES
#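 CHO-M1, 2000 cells/well, cultured 16–30 h; cpd up to 46 uM; carbachol (50 uM solution, stimulation buffer w/ 50 mM LiCl, pH 7.4), 30 min 37C; IP-One TR-FRET, 10 min RT; Ex 320/Em 665, 620; Hill-fit AC50.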
# ALDH1A1 inh: blocks purified human ALDH1A1 activity; P00352; Purified ALDH1A1, NADH fluorescence, propionaldehyde substrate; Potency, µM (series often up to 75.3 µM), for the others: at the top dose activity, negative = inhibition, actives largely listed as inhibitors; 220,000 tested, 7.3% active; active = well fitted inhibition curve with a large enough effect, not every such curve was filed as active; inconclusive = small, poorly fitted or top-dose-only effect, or another doubt; inactive = no such curve, though single readings can be large or run the other way;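 note: potency is the fitted concentration of half-maximal effect; plate controls were no enzyme wells and a reference inhibitor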
# NPSR antag: blocks cAMP signaling of the human neuropeptide S receptor | Q6W5P4 | CHO-NPSR cells, cAMP TR-FRET, antagonist mode | Potency, µM (titrated, usually from 38.3 µM), for inactives: at the highest dose activity change, negative = inhibition, usual class: inhibitors | 220,000 tested, 1% active | AID 1461; note: potency is the fitted concentration of half-maximal effect; nearly all actives have a fitted effect of over 50% in size
# PNC assembly inh: blocks assembly of the perinucleolar compartment; 140,000 tested, 3.1% active; AID 2417; activity change (PNC), negative = inhibition, % at 10 µM; PC3M PTB-GFP, PNC prevalence imaging, 16 h; stronger effect = lower value;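 active = readout at or below -70, meaning at least 70% loss of cells showing the perinucleolar compartment, a nuclear body marking cancer cells; inconclusive = readout between -30 and a set limit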;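 note: plate controls were DMSO wells for no effect and camptothecin positive control wells for full effect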
#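 PC3M cells stably expressing PTB-GFP, 750–1000 cells/well, treated 16 h at 37 °C with compound (23 nl of library stock), in duplicate. After paraformaldehyde fixation and Hoechst stain, imaged at 20x; PNC prevalence scored by image analysis.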
# IMPase Li inh: cell-permeable IMPase inhibitors with lithium potentiation; AID 1457; Potency, µM (highest dose often 59.4 µM), without a hit: at the top dose activity, negative = IMPase inhibition, most hits filed as inhibitors; CHO-M1 cells, IP1 TR-FRET (IP-One), carbachol + lithium; 210,000 tested, 0.35% active;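 note: IP1 builds up when IMPase is blocked and the TR-FRET signal falls; potency is the fitted concentration of half-maximal effect; plate controls were basal vehicle for no effect and high inhibitor control for full effect; nearly all actives have a fitted effect of over 50% in size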
#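 Steps: plate 2000 CHO-M1 cells per well and culture 16–30 h; add compound and lithium; incubate 30 min, 37C; add d2-IP1 tracer and Eu cryptate anti-IP1 antibody in lysis buffer; read after 10 min at room temperature.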
# Active calls of the source: *; ? = inconclusive; · = no result shown; [ ] = another dose, or the depositor's remark. Unless noted, calls come from the whole dose curve; as a rule, active = well fitted curve in the direction sought with a large enough effect; inconclusive = small, poorly fitted or top-dose-only effect, or another doubt; inactive = no such curve, though single readings can be large; an effect the other way counts as inactive or inconclusive. Unless noted, % is set by controls: 0 for no effect and ±100 for the full control effect.
SMILES,HPGD inh,IMPase inh,ALDH1A1 inh,NPSR antag,PNC assembly inh,IMPase Li inh
CON(C)C(=O)Nc1ccc(Cl)cc1,-6%,4,4%,-4%[46.1 µM],-121*,7%[38.3 µM]
CNC(Cc1c[nH]c2ccccc12)C(=O)O (stereo unspecified),0%,·,8%,·,·,-3%
O=C(CN1CCOCC1)c1ccc2cc[nH]c2c1,-25%,?,?,11%,29,-6%
COC1=CC(=O)O[C@@H](/C=C/c2ccccc2)C1,-9%,·,13µM*,·,·,-19%
NC(=O)c1ccc(N=Nc2c(O)[nH]c(=O)[nH]c2=O)cc1,-13%,3,22%,20%,6,-1%
CCN1CCN(c2ccc([N+](=O)[O-])cc2C=C2C(=O)NC(=O)NC2=O)CC1,-11%,·,-1%,18%,26,0%
CCCC/C(=N\O)c1c[nH]c2ccccc12,-6%,-4,4%,2%[46.1 µM],-81*,13%[38.3 µM]
O=C(c1ccc2c(c1)OCO2)C1CCCN(Cc2ccccn2)C1 (stereo unspecified),·,·,-12%,-3%,·,17%
Cn1c(O)c(/C=N/N2CCCCC2)c(=O)[nH]c1=O,-5%,·,3%,12%,23,1%
COC(=O)[C@@H]1C[C@@]1(C)[C@@H](NP(=O)(c1ccccc1)c1ccccc1)c1ccccc1,-10%,·,11%,-6%,37,11%
O=C(CN1CCCC1=O)Nc1ccccc1,-14%,-3,3%,-11%[46.1 µM],-3,-7%[38.3 µM]
COC(=O)CSc1n[nH]c(=S)s1,40µM*,·,11µM*,15%,17,-1%
Nc1c(Cl)c(Cl)nc(C(=O)O)c1Cl,-3%,·,12%,·,·,-5%
N#CC1(O)CCCCC1,-5%,·,28µM*,·,·,3%
CCCCNC(=O)Oc1cc(CCl)on1,·,·,13µM*,8%,·,-4%
C=CCN1C(=O)/C(=C/c2ccc3c(c2)CCCN3CCC)C(=O)NC1=S,14µM*,-1,1.3µM*,-35%,12,4%
Cc1ccc(/C=C2\C(=O)NC(=O)N(CCc3ccc(F)cc3)C2=O)s1,·,·,1.6µM*,-17%,·,-8%
COc1cc(=O)[nH]c(SCc2c(F)c(F)c(F)c(F)c2F)n1,16µM*,-6,-2%,-13%[46.1 µM],49,20%[38.3 µM]
CC1CN(c2ccc([N+](=O)[O-])c(N3CCCCC3)c2)CCN1 (stereo unspecified),·,·,·,-2%,·,·
CC(=O)Cc1c[nH]c2ccccc12,·,·,·,8%,·,·
Cc1ccc2c(c1)N(CCC(=O)N1CCC3(CC1)OCCO3)C(=O)CO2,-13%,3,10µM*,5%[46.1 µM],4,3%
CC(=O)C(C)=O,-6%,?,-4%,-4%[46.1 µM],·,24%
Clc1ccccc1CNC1CN2CCC1CC2 (stereo unspecified),-8%,·,7%,22%,?,-3%
Cc1c(C(c2ccccc2Cl)c2c(O)c3ccccc3oc2=O)c(=O)n(-c2ccccc2)n1C (stereo unspecified),-14%,-14,7%,6%,-8,0%
O=C(Nc1ccc(OC(=O)N2CCCC2)cc1)N1CCOCC1,-9%,5,4%,-6%[46.1 µM],-100*,0%
SMILES,HPGD inh,IMPase inh,ALDH1A1 inh,NPSR antag,PNC assembly inh,IMPase Li inh
CCOC(=O)C1(CCc2ccccc2)CCN(Cc2cccc3c2OCO3)CC1,·,·,?,?,·,23%
O=C1NC(=S)N(C2CC2)C(=O)/C1=C/c1ccc2c(c1)CCN2CCCCl,11µM*,5,0.89µM*,-51%,56,10%
CC1CC2OC2/C=C\C=C/C(=O)Cc2c(Cl)c(O)cc(O)c2C(=O)O1 (stereo unspecified),18µM*,·,22µM*,·,·,23%
C[C@@]12CCC(Cl)C[C@H]1CCC1C2CC[C@]2(C)C(=O)CCC12 (stereo partly specified),-9%,·,3%,·,·,-5%
O=C1c2ccccc2C(Nc2ccc(S(=O)(=O)N3CCCCCC3)cc2)N1c1ccccn1 (stereo unspecified),-7%,3,0.79µM*,-6%[46.1 µM],-93*,3%[38.3 µM]
CCN(CC)c1ccc(CN(C)CCc2ccc(OC)c(OC)c2)cc1,6%,13,13µM*,-7%[46.1 µM],19,-4%[38.3 µM]
CCCn1c(C)cc(C=O)c1C,·,·,7.1µM*,24%,·,-20%
Nn1c(COc2ccc(Cl)cc2)n[nH]c1=S,·,·,25µM*,-3%,·,4%
O=P(OCCCl)(OCCCl)OCCCl,-11%,·,28µM*,·,·,10%
CCCC(C)(COC(N)=O)COC(N)=O,-5%,·,-20%,·,·,-12%
COc1ccc(C[C@@H](N)c2ccc(OC)cc2)cc1,2%,·,9%[13.5 µM],·,·,-1%
COc1ccc(OC)c(-n2c(O)c(C=Nc3c(C)n(C)n(-c4ccccc4)c3=O)c(=O)[nH]c2=S)c1,·,·,?,-12%,·,·
CC1(C)C(=O)C=C[C@@]2(C)C1=C(O)C(=O)[C@@]1(C)C2CC[C@@]2(C)C(c3ccoc3)C[C@H]3O[C@@]321 (stereo partly specified),1%,·,3%,·,·,21%
CCOc1cc(/C=C2\C(=O)NC(=O)N(CCc3ccc(F)cc3)C2=O)ccc1O,·,·,·,8%,·,·
CCOC(=O)c1c(C)n(CC(O)CN2CCOCC2)c2cc(Br)c(OC)cc12 (stereo unspecified),·,·,?,-6%,·,5%
CSc1ccc(CNC2CN3CCC2CC3)cc1 (stereo unspecified),-2%,-2,0%,1%[46.1 µM],-106*,31%[38.3 µM]
CC(C)(C)N1C(=O)NC(=O)/C(=C\c2ccc3c(c2)CCN3CCCCl)C1=O,·,·,·,-7%,·,·
CCN(CC)c1ccc(NC(=O)c2cccc(C)c2)cc1S(=O)(=O)Nc1ccccc1OC,13µM*,·,14µM*,2%,?,4%
CCN1C(=O)/C(=C\c2ccc([N+](=O)[O-])s2)C(=O)NC1=S,·,·,27%,-54%,·,-7%
CCCCCCOc1ccc(CN2CCN(CCO)CC2)cc1,-9%,5,14%,12%[46.1 µM],19,17%[38.3 µM]
O=c1[nH]c(O)c(N=Nc2cc([N+](=O)[O-])ccc2O)c(=O)[nH]1,·,·,20µM*,43%,·,15%
Cc1ccc(/C=C2/C(=O)NC(=O)N(CC3CCCO3)C2=O)s1 (stereo unspecified),14µM*,·,10µM*,4%,-3,-4%
CN1CCC(C)(O)C2CCCCC21 (stereo unspecified),·,·,10µM*,20%,·,?
NC(N)=NC(=O)c1nc(Cl)c(N)nc1N,?,-1,1%,-3%,-115*,-1%
O=C(COC(=O)c1cccc(O)c1)Nc1ccc(Cl)cc1C(=O)c1ccccc1,·,0,-9%,-19%[46.1 µM],-16,·
C(=C\c1ccccc1)/CN1CCN(CCOC(c2ccccc2)c2ccccc2)CC1,·,·,-5%,·,·,26%
Oc1ccc2c3c1O[C@H]1c4[nH]c5ccccc5c4C[C@]4(O)[C@H](C2)N(CC2CC2)CC[C@@]314,-7%,-5,-4%,·,·,10%
CN(C)CCN=Cc1c(O)n(Cc2ccco2)c(=O)[nH]c1=O,-6%,3,0%,1%[46.1 µM],6,-14%[38.3 µM]
COc1ccc(-c2oc3cc(OC)ccc3c(=O)c2O)cc1,?,?,?,·,·,-16%
